HCV inhibitor = inhibitors of hepatitis C virus infection; 340,000 tested, 3.4% active; Huh7.5.1 HCVcc-Cre infection, luciferase reporter, 44 h; Potency, µM (doses to about 41.8 µM), usual class: inhibitors; AID 651820
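Reporter virus HCVcc-Cre (~0.5 moi) infects cells exposed to compound; seeding density 1,000 cells/well with 4 h settling beforehand. Luminescence, 15 sec read, taken 44 h post-infection following a 15 min RT substrate incubation.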
AmpC inh no detg = blocks E. coli AmpC beta-lactamase in detergent-free assay; P00811; AmpC nitrocefin hydrolysis, absorbance 480 nm, 0.0001% Triton; Potency, µM (series often up to 57.1 µM), usual class: inhibitors; 330,000 tested, 0.52% active; AID 485341; also: nearly all actives have a fitted effect of over 20% in size
Target sequence (P00811 whole entry, looked up): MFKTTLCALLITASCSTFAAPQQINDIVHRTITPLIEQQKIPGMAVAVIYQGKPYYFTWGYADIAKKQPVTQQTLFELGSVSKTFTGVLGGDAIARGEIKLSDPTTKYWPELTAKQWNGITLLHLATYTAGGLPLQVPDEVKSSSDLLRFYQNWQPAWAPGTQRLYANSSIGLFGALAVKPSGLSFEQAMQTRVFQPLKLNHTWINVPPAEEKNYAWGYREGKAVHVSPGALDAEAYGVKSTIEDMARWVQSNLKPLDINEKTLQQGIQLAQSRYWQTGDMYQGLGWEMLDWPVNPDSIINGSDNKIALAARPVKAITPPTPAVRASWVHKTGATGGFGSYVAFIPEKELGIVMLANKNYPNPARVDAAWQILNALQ
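AmpC (5.3 nM in the dispensed reagent) in 20 mM phosphate pH 7.0 with 0.01% (detergent screen) or 0.0001% Triton X-100 was preincubated with compounds for 15 min at room temperature. Nitrocefin was then added from an 800 uM solution, and hydrolysis was followed at 480 nm.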
AmpC inh detg = blocks E. coli AmpC beta-lactamase in detergent assay; AmpC hydrolysis of nitrocefin, absorbance 480 nm, 0.01% Triton; 370,000 tested, 0.041% active; P00811; Potency, µM (doses to about 114 µM), most hits filed as inhibitors; also: nearly all actives have a fitted effect of over 25% in size
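20 mM phosphate pH 7.0 + 0.01% (detergent screen) or 0.0001% Triton X-100; 5.3 nM AmpC reagent; cpd preinc 15 min RT; nitrocefin (800 uM stock) to start; A480 q20 s × 4 min; Activity was normalised to no-enzyme and no-compound control wells.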
FMDV antiviral = foot and mouth disease virus antiviral activity. FMDV antiviral cell-based qHTS. Potency, µM (highest dose often 57.9 µM), most hits filed as inhibitors. 410,000 tested, 1.2% active; calls by dose curve; tested in HEK293T cells; also: read-out not given here; nearly all actives have a fitted effect of over 45% in size
HCMV antiviral = inhibitors of human cytomegalovirus | HFF cells, HCMV-luciferase reporter, 72 h; stronger effect = lower value | 410,000 tested, 4.5% active | AID 1259415 | activity change, negative = inhibition, % at 57.5 µM; in the data active = activity change below about -60%; inconclusive = no clear call, values can overlap the other calls; inactive = above about -39%
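Compounds were evaluated in HFFs infected with an HCMV luciferase reporter virus (MOI 1 PFU/cell). Luciferase in lysates collected 72 h post infection served as the replication measure.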
Large screens that a line does not name were inactive; ! = not confirmed by another sample. Most compounds without a hit are left out; they make up all but 7.3% or so of the library. Unless noted, calls follow the shape of the dose curve; as a rule, active = well fitted curve in the direction sought with a large enough effect; inconclusive = small, poorly fitted or top-dose-only effect, or another doubt; inactive = no such curve, though single readings can be large; an effect the other way counts as inactive or inconclusive.

COc1ccc(OCCN(C)C(=O)c2cccc(S(=O)(=O)N(C)c3ccccc3)c2)cc1	HCV inhibitor 14µM
CCN(CC)CCNC(=O)CCc1c(C)nc2c(c(C)nn2-c2ccc(C)cc2)c1C	HCV inhibitor 3.55µM, HCMV antiviral -92.9
Nc1nc(CCl)nc(Nc2cccc3ccccc23)n1	HCV inhibitor 0.56µM, FMDV antiviral inconclusive, HCMV antiviral -98
COc1ccc(C2=NS(=O)(=O)N(C)C(C(=O)N3CCN(C)CC3)=C2)cc1	none
COc1cc(C2C=C(C34CC5CC(CC(C5)C3)C4)NC(=S)N2)cc(OC)c1OC (stereo not drawn)	none
Cc1ccc(NS(=O)(=O)c2ccc(C(=O)N3CCCC(C(F)(F)F)C3)cc2)cc1 (stereo not drawn)	AmpC inh no detg 35µM, AmpC inh detg inconclusive
CCOc1ccc(CC(=O)NCc2ccc3c(c2)CCN3C(C)=O)cc1OCC	none (no result: HCV inhibitor, AmpC inh no detg)
O=C(Nc1ccc(Cl)cc1)Nc1cccc(C(=O)O)c1	FMDV antiviral 8.9µM
Cc1ccc(S(=O)(=O)c2nnn3c2nc(N2CCOCC2)c2ccccc23)cc1	HCV inhibitor 11µM, AmpC inh detg inconclusive
CC(C)OCCCNC(=O)CCCn1c(=O)[nH]c2ccsc2c1=O	none (no result: HCV inhibitor, AmpC inh no detg)
Cc1ccc(-c2cc(-c3ccccc3)cc(-c3ccccc3)[n+]2-c2ccccc2C(=O)O)cc1	HCV inhibitor inconclusive, AmpC inh detg inconclusive, FMDV antiviral inconclusive, HCMV antiviral -67
O=C(O)c1ccc(N/N=C/c2ccc(OC(=O)c3cccc(Cl)c3)cc2)cc1	FMDV antiviral 20µM, HCMV antiviral -64.1
Oc1ccc(N=Nc2ccc3c(c2)OCCO3)c(O)c1	FMDV antiviral inconclusive
Cc1oc(-c2ccc(Cl)cc2)nc1CN1CCC(C(=O)NCCCN2CCCC2=O)CC1	HCV inhibitor inconclusive, AmpC inh detg inconclusive
COc1ccc(CCNc2nnc(Sc3nnnn3-c3ccccc3)s2)cc1OC	HCV inhibitor 14µM, FMDV antiviral 28µM, HCMV antiviral -98
O=C(Nc1ccc(Cl)cc1)Nc1ccc(Cl)c(C(F)(F)F)c1	HCMV antiviral -99 (no result: HCV inhibitor, AmpC inh no detg, AmpC inh detg, FMDV antiviral)
CC(C)(C)NC(=O)CSc1nc2ccc(NC(=O)CSc3nnc(N)s3)cc2s1	HCV inhibitor 13µM, FMDV antiviral 28µM
Cc1ccc(S(=O)(=O)Nc2c(C)n(C)n(-c3ccccc3)c2=O)cc1C(=O)NCc1ccco1	HCV inhibitor 32µM (no result: AmpC inh no detg, AmpC inh detg)
Cc1cccc(COc2ccccc2C(=O)N(C)CC(=O)Nc2cccc(F)c2)c1	HCV inhibitor inconclusive
Cc1nc(Sc2nnnn2C)c2c3c(sc2n1)CCC3	AmpC inh detg inconclusive, FMDV antiviral inconclusive, HCMV antiviral -103
CC(C)(C)c1ccc(S(=O)(=O)NCc2ccc(C(=O)N3CCCC3)cc2)cc1	none
CCN(C(=O)CSc1nc2ccccc2nc1Cc1cccc(OC)c1)c1cccc(C)c1	none (no result: HCV inhibitor, AmpC inh no detg)
CN(C)C(=O)Oc1ccc(Cl)c2cccnc12	AmpC inh detg inconclusive
COc1ccc2c(Cl)c(-c3nnc(SCC(=O)c4ccccc4)n3C)sc2c1	HCV inhibitor 11µM
S=C(NCc1ccccc1)N1CCN(Cc2ccc3c(c2)OCO3)CC1	none
CCCc1nc([N+](=O)[O-])c(S(=O)(=O)c2ccccc2)n1CC(C)C	HCV inhibitor inconclusive, FMDV antiviral inconclusive, HCMV antiviral -93
Cc1cc2cc(CNC(=S)Nc3ccc(OC(F)F)cc3)ccc2[nH]1	HCV inhibitor inconclusive, AmpC inh no detg inconclusive
S=C(Nc1ccc(Cl)cc1)c1nc2ccccc2[nH]1	HCV inhibitor 11µM
Cc1cccc2sc(NNC(=O)c3ccc(S(=O)(=O)N4CC(C)CC(C)C4)cc3)nc12 (stereo not drawn)	HCV inhibitor inconclusive, FMDV antiviral inconclusive, HCMV antiviral -99
Cc1ccccc1C(=O)Oc1cc(-c2ccc3c(c2)OCO3)cc(=O)c2c(C)oc(C)c12	none (no result: HCV inhibitor, AmpC inh no detg)
Cc1cc2cc(CNC(=S)Nc3ccc(OC(F)(F)F)cc3)ccc2[nH]1	HCMV antiviral -75
COc1ccccc1C(=O)Nc1ccc2[nH]ncc2c1	none
O=c1cc(N2CCN(c3cccc(Cl)c3)CC2)[nH]c(=O)n1C1CCCCC1	HCMV antiviral -93
Cc1ccc(-c2cc(C(=O)N/N=C/c3c(C)nn(C)c3C)c3ccccc3n2)cc1C	HCV inhibitor 35.5µM, AmpC inh detg inconclusive
